The record followed here is PubChem BioAssay AID492953 (The Scripps Research Institute Molecular Screening Center, 2010).

Out of some 340,000 compounds screened, about 4,200 (1.2%) were called active. What follows is part of a selection rich in actives, with near analogues and random picks from the rest. Unmarked numbers belong to inactive results.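 Rule for the calls: active = inhibition above the mean of all tested compounds plus 3 SD (cut at about 24% in these data); inactive = the rest.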

This assay deals with Platelet-activating factor acetylhydrolase IB subunit alpha2 (Homo sapiens) (UniProt P68402). Put plainly: inhibition of PAF acetylhydrolase 1b subunit 2 – biochemical, fluorescence polarization, human, primary screen (AID 492953).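 Note: 0% = enzyme with DMSO and 100% = wells lacking PAFAH1B2.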 The note with it: recombinant PAFAH1B2, FP-rhodamine activity probe, at 3.39 µM, hits give high values. A general note: Polarisation of emitted light reports the rotation of a fluorescent probe.
Platelet-activating factor acetylhydrolase IB subunit alpha2 (Homo sapiens), sequence (P68402 whole entry, looked up): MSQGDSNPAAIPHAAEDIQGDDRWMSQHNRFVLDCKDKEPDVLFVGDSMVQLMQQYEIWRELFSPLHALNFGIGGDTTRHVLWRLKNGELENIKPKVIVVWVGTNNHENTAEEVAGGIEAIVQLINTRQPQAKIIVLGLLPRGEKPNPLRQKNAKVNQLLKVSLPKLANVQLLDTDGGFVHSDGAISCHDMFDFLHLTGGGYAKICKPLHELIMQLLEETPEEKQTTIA
As to `Cc1ccc(C(=O)CN2C(=O)NC3(CCOc4ccccc43)C2=O)s1` (stereo not drawn), the inhibition – broadly, the drop in the measured response relative to a control, in per cent – was -1.4%. As for `Oc1cc2c(cc1O)CN(C(=S)NCCc1ccc(Cl)cc1)CCC2`, the figure is 63.6% (active); as for `Cc1ccsc1-c1nc(CSCC(=O)NCCN2CCCC2)c(C)o1`, 0.8%. As for `CC1(C)Cc2ccccc2-c2nc(CN3CCOCC3)[nH]c(=O)c21`, the figure is 6.87%; as for `Cc1c(NS(=O)(=O)c2cccc(C(=O)Nc3ccc(SC(F)F)cc3)c2)c(=O)n(-c2ccccc2)n1C`, 5.1%. With `O=C1NC2(CCCCCC2)C(=O)N1CCS(=O)(=O)Oc1ccccc1`, the inhibition was 7.86%. As for `Cc1cc(OC(=O)c2ccc(OC(C)C)cc2)c([N+](=O)[O-])c(=O)[nH]1`, the figure is 1.4%; as for `CC(C)C(=O)Nc1cccc(NC(=S)NC(=O)C(c2ccccc2)c2ccccc2)c1`, -2.74%; as for `CC(C)c1nc(CNC(=O)CC2C(=O)NCCN2Cc2cccc(F)c2F)cs1` (stereo not drawn), 3.42%.

On to `Cc1ccc(S(=O)(=O)/N=C(/NC(=S)Nc2c(C)n(C)n(-c3ccccc3)c2=O)c2ccccc2)cc1`, for which the inhibition was 9.33%. As for `Cc1ccc(SCC(=O)Nc2ncc(C)s2)cc1`, the figure is 26.1% (active); as for `O=c1[nH]c(/C=C/c2cccc(Br)c2)nc2ccccc12`, 1.93%.

Turning to `CC(NC(=O)CC1SC(N)=NC1=O)c1ccccc1` (stereo not drawn), the inhibition is 3.61%. For the molecule `COc1ccc(C(=O)NNS(=O)(=O)c2ccc(C)cc2)cc1`, the inhibition was 6.56%.

`CCN(CC)CCCC(C)n1c2nc(=O)[nH]c(=O)c-2nc2cc(Cl)ccc21` (stereo not drawn): the inhibition is 26% (active). With `Cc1nnc(NC(=O)CSc2nc(C3CCCCC3)nc3ccccc23)s1`, the inhibition is 0.98%. As for `CC(C)(C)c1cc(CN2CCN(CCC#N)CC2)cc(C(C)(C)C)c1O`, the figure is 1.53%. As for `COc1ccc(Cl)cc1C=CC=Nc1ccc(S(N)(=O)=O)cc1`, the figure is -2.05%; as for `COc1ccc(CCn2nnnc2C(c2ccccc2)N2CCN(C)CC2)cc1OC` (stereo not drawn), 2.25%. Consider `CC1(c2ccccc2)CC(C)(C)N(C(=O)c2cc([N+](=O)[O-])cc([N+](=O)[O-])c2)c2ccccc21` (stereo not drawn), for which the inhibition was -0.31%. As for `N#Cc1ccc(C(c2nnnn2CCc2ccccc2)N2CCCCCC2)cc1` (stereo not drawn), the figure is 25.7% (active); as for `C/C=C/c1ccc(OCCCCN2CCC(C)CC2)c(OC)c1`, 2.16%; as for `O=C(CN1CCSCC1)N/N=C/c1ccc(F)cc1`, -6.64%. As for `COc1cccc(CNn2cn[nH]c2=S)c1OCc1ccccc1`, the figure is 0.39%. As to `Cc1ccnc(SCC(=O)Nc2cccc(S(=O)(=O)N3CCOCC3)c2)n1`, the inhibition is 1.16%. Take `Cc1ccc(C2CC(c3cccc(Br)c3)n3nc(N)nc3N2)cc1` (stereo not drawn): the inhibition was 0.4%. `O=C(Oc1ccc2c(c1)CCC2)N1CCOCC1`: the inhibition was 2.56%. As for `Nc1nc(SC23CC4CC(CC(C4)C2)C3)ns1`, the figure is 25.4% (active). `CC(C)NC(=O)Nc1cccc2c1O[C@H](CN(C)S(=O)(=O)c1cccs1)[C@@H](C)CN([C@H](C)CO)C2=O`: the inhibition is 6.94%.

`CCOC(=O)c1c(NC(=O)CSc2nnc(C)c(=O)[nH]2)sc2c1CCC2`: the inhibition is 66.8% (active). As for `Cc1cc(C)c(NC(=O)CN2CCOCCOCCOCCOCC2)c(C)c1`, the inhibition was 0.53%. As for `CCCCC(=O)NNC(=S)NC(=O)C(c1ccccc1)c1ccccc1`, the figure is 27.4% (active). Take `Clc1ccc2c(c1)C1=C(C(c3ccncc3)O2)C(c2ccc(Br)cc2)n2ncnc2N1` (stereo not drawn): the inhibition is 2.64%. As for `Cc1nn(-c2ccccc2)c(C)c1/C=N/NC(=O)CSc1nc2ccccc2c(=O)n1-c1ccccc1`, the figure is 2.37%; as for `COC(=O)C1=C(N)Oc2c(oc(CO)cc2=O)C1c1c(F)cccc1Cl` (stereo not drawn), 0.05%; as for `COc1ccccc1C(=O)NCC(=O)NCCSc1ccc(Br)cc1`, 27.3% (active). As for `CC1CCCCC1NC(=O)COc1ccc(C#N)cc1` (stereo not drawn), the figure is 2.44%; as for `Cc1ccc(S(=O)(=O)NC2CCCCCC2)cc1`, 11.5%. As for `COCC1CCCN(Cc2cn[nH]c2-c2cc3ccccc3o2)C1` (stereo not drawn), the figure is -0.69%; as for `CC1CC(C)CN(S(=O)(=O)c2cccc(C(=O)N3C(=O)c4cccc(N)c4C3=O)c2)C1` (stereo not drawn), 39.9% (active); as for `COc1ccc(CNC(=O)c2cc(=O)c3c(C)cc(C)cc3o2)cc1`, -0.18%. With `CCCCN(CC)CCCNC(=O)c1ccc(CSc2nc3ccncc3[nH]2)cc1`, the inhibition is -2.43%. As for `Cc1ccc(S(=O)(=O)N2CCC(C(=O)N3CCCCCCC3)CC2)cc1`, the figure is -2.62%. For `O=C(c1ccc2c(c1)C(=O)N(Cc1ccncc1)C2=O)N1CCN(S(=O)(=O)c2ccc(OC(F)(F)F)cc2)CC1`, the inhibition is 5.75%. Take `O=C(COc1ccc(Cl)cc1)NCCC1=CCCCC1`: the inhibition is 27.5% (active). As for `Cc1cc[n+](-c2[nH]c(=O)sc2/C=N/NC(=O)c2ccccc2[O-])cc1C`, the figure is 8.46%; as for `Oc1[nH]c2ccc(Br)cc2c1N=Nc1nn[nH]n1`, 73.3% (active). `Cc1cccc(OCCNC(=S)NC(=O)c2cccnc2)c1`: the inhibition is -2.68%.

`CC(=O)Nc1ccc(S(=O)(=O)NCCc2ccccc2)cc1`: the inhibition is 3.04%.

Regarding `COc1ccc(OCC(=O)NCCS(=O)(=O)N2CCN(c3ccc(F)cc3)CC2)cc1`, the inhibition was -1.87%. As to `Cc1ccc(-c2nc(CSCC(=O)NC3CCN(Cc4ccccc4)CC3)c(C)o2)cc1`, the inhibition is 3.88%. As for `O=C(CCNS(=O)(=O)c1ccc(Br)cc1)NCC1CCCO1` (stereo not drawn), the figure is 7.29%; as for `COc1ccc(CCNC(=O)CN2CCC(n3nnc4cc(F)ccc43)CC2)cc1OC`, 4.75%. As for `C=CCn1c(-c2ccc3[nH]c(C)c(C)c3c2)n[nH]c1=S`, the figure is -1.88%; as for `O=C(N/N=C/c1cccnc1)c1ccc(NC(=O)c2ccc(F)cc2)cc1`, -2.15%; as for `Cc1ccc(CNS(=O)(=O)CCNC(=O)c2ccccc2)cc1`, 0.61%. As for `Cc1ccsc1C(=O)NNC(=O)COc1ccc(Br)cc1`, the figure is 24.9% (active).

Turning to `CCC(=O)N1CCC(C(N)=O)(N2CCCCC2)CC1`, the inhibition was -0.67%. `O=C1NC[C@@H](c2ccccc2)OC(=O)[C@H](Cc2ccc(F)cc2)CC/C=C/C[C@H]1CC(=O)N(CCO)Cc1ccccc1`: the inhibition is 53.8% (active). As for `CCC1(CC)Cc2ccccc2-c2nc(CCl)[nH]c(=O)c21`, the figure is 4.98%; as for `O=C(c1cccc(S(=O)(=O)N2CCCCCC2)c1)N1CCN(Cc2ccccc2)CC1`, 0.99%.

With `CCn1c(CNC(=O)c2cc(OC)c(OC)c(OC)c2)cc2cc(C)ccc21`, the inhibition is 2.65%. As for `CCn1c(SCC(=O)Nc2nc(C)cs2)nnc1C(C)NC(=O)c1ccccc1` (stereo not drawn), the inhibition was 8.33%. For `CN(CCOc1ccccc1)Cc1nc2cc(Cl)ccc2c(=O)[nH]1`, the inhibition was -0.52%.

Regarding `CCC(=O)Nc1nnc(S(=O)(=O)N(CC(C)C)c2ccccc2)s1`, the inhibition was 17.8%. As for `COc1ccc(C(=O)NNc2cc(C)nc(NNC(=O)c3ccc(OC)cc3)n2)cc1`, the figure is 24.3% (active); as for `CCCCNC(=O)N1CCN(S(C)(=O)=O)CC1`, 3.98%; as for `CCOC(=O)C1(Cc2ccccc2C)CCCN(C(=O)c2ccc(COC)o2)C1` (stereo not drawn), 5.55%.

As to `COc1ccc(-c2cn(-c3ccc(C)cc3)c(=O)n2CC(=O)Nc2ccc(OC)c(OC)c2)cc1`, the inhibition is 2.69%. On to `CCOC(=O)N1CCN(c2c(NCCCN3CCCC(C)C3)c(=O)c2=O)CC1` (stereo not drawn), for which the inhibition was -3.22%. As for `Clc1ccc(CSc2nnc([C@@H]3CCCN3)o2)cc1`, the figure is 24.3% (active). As for `O=C(C1CCN(CC2CCCCC2)CC1)N1CCCC1`, the figure is 0.2%; as for `O=C(CSc1ccc([N+](=O)[O-])cn1)Nc1ccc(N2CCOCC2)c(Cl)c1`, -0.87%.

`Nc1ccc2nc3c(=O)[nH]c(=S)[nH]c3nc2c1`: the inhibition is 33.8% (active). As for `O=C(OC12CC3CC(CC(C3)C1)C2)c1ccc(NCc2cc(O)ccc2O)cc1`, the figure is 3.5%. As for `Cc1ccc(S(=O)(=O)N2CCC(C(=O)N[C@@H](C)C(=O)NCc3ccco3)CC2)cc1`, the figure is 4.6%; as for `Cc1ccc(S(=O)(=O)N2CCN(C)CC2)cc1C(=O)NC1CCCCC1`, 25.7% (active); as for `NS(=O)(=O)c1ccccc1NC(=O)c1c(O)c2ccccc2[nH]c1=O`, 2.89%. As for `CC(=O)Oc1ccc2c(c1)C(=O)c1ccccc1C2=O`, the inhibition was 7.25%. In the case of `Cc1cnc(NC(=O)CSc2nnc(-c3ccccc3)n2Cc2ccccc2)s1`, the inhibition was 7.97%. As for `Cc1ccc(NC(=O)N2CCSc3ccccc32)cc1`, the figure is 7.44%; as for `COCCn1c(Cc2cccn2C)nnc1SCC(=O)Nc1nccs1`, -1.79%. As for `CC(C)CC(=O)Nc1nnc(S(=O)(=O)N(C)c2ccc(Cl)cc2)s1`, the figure is 26.6% (active). As for `CC(NC(=O)COC(=O)c1cc(=O)[nH]c2ccccc12)c1ccccc1` (stereo not drawn), the figure is 6.8%; as for `COc1ccccc1-c1noc(CSc2nc(C)cc(=O)[nH]2)n1`, 1.01%; as for `CN(C)c1ccc(S(=O)(=O)NCC(=O)NCC2CCCCC2)cc1[N+](=O)[O-]`, 8.33%. `CCNC(=S)NNC(=O)Cc1ccccc1`: the inhibition is 0.2%. As for `COc1ccc(C(=O)NNC(=O)c2cc(C)[nH]n2)cc1`, the figure is 5.54%; as for `CC(C)(C)NC(=O)c1cccc(NC(=O)Cc2ccc(Br)cc2)c1`, 28.1% (active); as for `CCOC(=O)c1c(NC(=O)CSc2nnc(CN3CCOCC3)n2C)sc2c1CCCC2`, -1.06%. Turning to `CC1=CC(=NNS(=O)(=O)c2ccc([N+](=O)[O-])cc2)CC(C)(C)C1`, the inhibition is 31.9% (active). As for `CCCCc1nc2cc(C(=O)NCCc3cnn(C)c3)ccc2o1`, the figure is -4.49%; as for `C=CC(=O)Nc1ccc(Nc2ccnc(Nc3ccc(N4CCN(C)CC4)cc3)n2)cc1`, 1.32%.
